# Laboratory results taken from ChEMBL document CHEMBL1961873, “Compounds: GSK PKIS; Assays: Nanosyn kinase panel” (2012).
# Assays:
# [1] = target: Protein kinase C gamma type (Homo sapiens) (UniProt P05129); conditions: at 1 µM;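 also: each value is an averaged percent inhibition of the enzyme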
# [2] = target: T1, Protein kinase C iota type (Homo sapiens) (UniProt P41743); conditions: at 0.1 µM
# T1 sequence (whole entry): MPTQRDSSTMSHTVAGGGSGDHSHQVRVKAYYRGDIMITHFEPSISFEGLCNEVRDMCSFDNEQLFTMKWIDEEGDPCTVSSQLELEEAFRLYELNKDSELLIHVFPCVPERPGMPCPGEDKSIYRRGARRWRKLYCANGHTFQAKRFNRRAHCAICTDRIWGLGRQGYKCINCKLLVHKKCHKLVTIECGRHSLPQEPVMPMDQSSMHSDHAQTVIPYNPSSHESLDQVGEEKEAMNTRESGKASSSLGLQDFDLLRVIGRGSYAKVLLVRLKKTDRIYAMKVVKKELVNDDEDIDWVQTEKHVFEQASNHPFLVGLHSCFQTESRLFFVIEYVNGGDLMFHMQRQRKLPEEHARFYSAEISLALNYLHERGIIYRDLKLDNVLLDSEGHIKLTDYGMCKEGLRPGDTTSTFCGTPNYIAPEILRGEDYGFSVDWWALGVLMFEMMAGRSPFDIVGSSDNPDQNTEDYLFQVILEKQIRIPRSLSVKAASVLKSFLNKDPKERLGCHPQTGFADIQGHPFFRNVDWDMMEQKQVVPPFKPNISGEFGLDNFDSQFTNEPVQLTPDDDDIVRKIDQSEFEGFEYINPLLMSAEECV
# [3] = target: T1, Protein kinase C iota type (Homo sapiens); conditions: at 1 µM
# [4] = target: Protein kinase C theta type (Homo sapiens) (UniProt Q04759); conditions: at 0.1 µM
# [5] = target: Protein kinase C theta type (Homo sapiens) (UniProt Q04759); conditions: at 1 µM
# [6] = target: Protein kinase C beta type (Homo sapiens) (UniProt P05771); conditions: at 0.1 µM
# [7] = target: Protein kinase C beta type (Homo sapiens) (UniProt P05771); conditions: at 1 µM
# [8] = target: T2, Serine/threonine-protein kinase D1 (Homo sapiens) (UniProt Q15139); conditions: at 0.1 µM
# T2 sequence (whole entry): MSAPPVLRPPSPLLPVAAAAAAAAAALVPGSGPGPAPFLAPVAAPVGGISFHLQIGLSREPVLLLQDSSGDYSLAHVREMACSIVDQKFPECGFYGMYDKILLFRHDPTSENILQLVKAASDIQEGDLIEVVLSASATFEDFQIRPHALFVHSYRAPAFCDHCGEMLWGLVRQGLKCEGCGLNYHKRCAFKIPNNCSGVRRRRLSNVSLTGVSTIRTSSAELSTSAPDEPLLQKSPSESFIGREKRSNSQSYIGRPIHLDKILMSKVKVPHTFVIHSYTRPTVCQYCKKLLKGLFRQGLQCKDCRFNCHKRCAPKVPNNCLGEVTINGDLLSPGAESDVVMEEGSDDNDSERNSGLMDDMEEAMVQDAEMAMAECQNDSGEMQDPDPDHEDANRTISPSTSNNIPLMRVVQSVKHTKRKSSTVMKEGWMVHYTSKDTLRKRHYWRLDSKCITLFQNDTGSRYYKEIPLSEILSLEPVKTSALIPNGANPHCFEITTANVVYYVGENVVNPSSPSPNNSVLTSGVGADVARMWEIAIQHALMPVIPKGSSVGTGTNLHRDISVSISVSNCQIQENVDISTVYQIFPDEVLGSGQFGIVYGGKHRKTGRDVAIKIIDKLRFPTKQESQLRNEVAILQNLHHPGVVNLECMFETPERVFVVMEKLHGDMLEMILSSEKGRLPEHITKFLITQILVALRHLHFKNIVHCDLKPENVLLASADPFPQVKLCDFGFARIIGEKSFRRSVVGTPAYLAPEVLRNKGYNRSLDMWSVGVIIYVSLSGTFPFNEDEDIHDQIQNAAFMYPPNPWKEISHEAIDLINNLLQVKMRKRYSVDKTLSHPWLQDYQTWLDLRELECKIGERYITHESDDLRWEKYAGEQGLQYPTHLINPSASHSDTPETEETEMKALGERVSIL
# [9] = target: T2, Serine/threonine-protein kinase D1 (Homo sapiens); conditions: at 1 µM
# [10] = target: T3, Serine/threonine-protein kinase D2 (Homo sapiens) (UniProt Q9BZL6); conditions: at 0.1 µM
# T3 sequence (whole entry): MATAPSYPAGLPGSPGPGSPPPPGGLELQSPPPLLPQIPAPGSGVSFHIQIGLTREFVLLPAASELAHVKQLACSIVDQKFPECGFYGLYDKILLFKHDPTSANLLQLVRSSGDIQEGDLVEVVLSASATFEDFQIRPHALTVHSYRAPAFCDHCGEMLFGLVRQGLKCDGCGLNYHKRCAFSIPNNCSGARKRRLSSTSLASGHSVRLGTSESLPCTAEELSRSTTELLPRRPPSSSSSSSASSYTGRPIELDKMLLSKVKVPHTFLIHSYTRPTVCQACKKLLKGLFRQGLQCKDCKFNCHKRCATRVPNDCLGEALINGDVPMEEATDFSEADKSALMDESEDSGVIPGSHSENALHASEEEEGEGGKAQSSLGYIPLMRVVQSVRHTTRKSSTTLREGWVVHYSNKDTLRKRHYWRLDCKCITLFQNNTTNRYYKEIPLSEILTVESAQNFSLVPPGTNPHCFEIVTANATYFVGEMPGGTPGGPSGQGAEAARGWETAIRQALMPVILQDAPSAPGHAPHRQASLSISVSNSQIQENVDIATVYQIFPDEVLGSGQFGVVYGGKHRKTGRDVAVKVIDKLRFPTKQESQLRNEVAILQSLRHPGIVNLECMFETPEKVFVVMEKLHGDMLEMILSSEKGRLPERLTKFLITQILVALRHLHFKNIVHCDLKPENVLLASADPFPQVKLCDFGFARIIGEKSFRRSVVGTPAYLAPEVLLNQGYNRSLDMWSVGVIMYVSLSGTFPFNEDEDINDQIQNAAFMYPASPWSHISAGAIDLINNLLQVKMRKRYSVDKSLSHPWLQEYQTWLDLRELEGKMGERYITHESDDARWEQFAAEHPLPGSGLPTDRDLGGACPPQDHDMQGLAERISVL
# [11] = target: T3, Serine/threonine-protein kinase D2 (Homo sapiens); conditions: at 1 µM
# [12] = target: T4, Serine/threonine-protein kinase D3 (Homo sapiens) (UniProt O94806); conditions: at 0.1 µM
# T4 sequence (whole entry): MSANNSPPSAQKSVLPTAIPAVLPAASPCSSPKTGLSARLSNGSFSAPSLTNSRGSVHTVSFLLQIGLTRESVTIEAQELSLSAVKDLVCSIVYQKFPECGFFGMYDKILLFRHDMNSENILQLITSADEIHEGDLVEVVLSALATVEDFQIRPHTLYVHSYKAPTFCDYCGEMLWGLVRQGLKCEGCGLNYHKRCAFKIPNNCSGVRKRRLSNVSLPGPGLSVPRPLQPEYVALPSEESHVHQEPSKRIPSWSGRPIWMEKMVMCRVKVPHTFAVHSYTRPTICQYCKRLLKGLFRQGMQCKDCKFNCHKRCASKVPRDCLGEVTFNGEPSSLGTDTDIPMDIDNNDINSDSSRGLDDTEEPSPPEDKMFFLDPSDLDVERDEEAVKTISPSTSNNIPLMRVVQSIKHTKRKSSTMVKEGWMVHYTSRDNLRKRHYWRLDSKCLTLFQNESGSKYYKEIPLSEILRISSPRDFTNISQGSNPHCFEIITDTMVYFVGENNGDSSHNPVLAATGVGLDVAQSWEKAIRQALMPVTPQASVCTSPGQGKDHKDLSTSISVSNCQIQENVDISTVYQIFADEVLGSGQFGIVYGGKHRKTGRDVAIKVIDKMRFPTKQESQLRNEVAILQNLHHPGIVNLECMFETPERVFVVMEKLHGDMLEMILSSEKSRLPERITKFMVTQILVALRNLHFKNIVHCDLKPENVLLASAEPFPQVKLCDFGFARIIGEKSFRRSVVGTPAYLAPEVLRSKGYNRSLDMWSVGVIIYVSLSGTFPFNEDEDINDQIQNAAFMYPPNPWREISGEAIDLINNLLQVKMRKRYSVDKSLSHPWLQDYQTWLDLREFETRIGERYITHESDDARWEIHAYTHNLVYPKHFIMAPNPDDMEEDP
# [13] = target: T4, Serine/threonine-protein kinase D3 (Homo sapiens); conditions: at 1 µM
# [14] = target: T5, cGMP-dependent protein kinase 1 (Homo sapiens) (UniProt Q13976); conditions: at 0.1 µM
# T5 sequence (whole entry): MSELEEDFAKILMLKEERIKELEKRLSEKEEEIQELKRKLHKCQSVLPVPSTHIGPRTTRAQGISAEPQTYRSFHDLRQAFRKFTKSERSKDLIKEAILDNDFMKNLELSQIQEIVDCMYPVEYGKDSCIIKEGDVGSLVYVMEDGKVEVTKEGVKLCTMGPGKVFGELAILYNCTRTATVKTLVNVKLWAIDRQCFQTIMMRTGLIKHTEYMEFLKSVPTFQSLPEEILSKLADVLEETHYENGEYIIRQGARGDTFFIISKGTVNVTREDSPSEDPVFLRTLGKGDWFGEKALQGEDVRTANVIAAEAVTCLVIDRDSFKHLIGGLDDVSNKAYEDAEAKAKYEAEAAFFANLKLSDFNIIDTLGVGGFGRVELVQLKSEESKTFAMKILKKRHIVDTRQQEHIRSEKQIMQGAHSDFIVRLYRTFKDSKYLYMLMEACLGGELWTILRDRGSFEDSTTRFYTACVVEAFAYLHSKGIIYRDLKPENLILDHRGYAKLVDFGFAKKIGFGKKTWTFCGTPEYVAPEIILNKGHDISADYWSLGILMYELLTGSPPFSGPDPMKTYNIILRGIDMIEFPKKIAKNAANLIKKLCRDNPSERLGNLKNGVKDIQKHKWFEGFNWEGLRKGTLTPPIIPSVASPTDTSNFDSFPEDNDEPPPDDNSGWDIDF
# [15] = target: T5, cGMP-dependent protein kinase 1 (Homo sapiens); conditions: at 1 µM
# [16] = target: T6, cGMP-dependent protein kinase 2 (Homo sapiens) (UniProt Q13237); conditions: at 0.1 µM
# T6 sequence (whole entry): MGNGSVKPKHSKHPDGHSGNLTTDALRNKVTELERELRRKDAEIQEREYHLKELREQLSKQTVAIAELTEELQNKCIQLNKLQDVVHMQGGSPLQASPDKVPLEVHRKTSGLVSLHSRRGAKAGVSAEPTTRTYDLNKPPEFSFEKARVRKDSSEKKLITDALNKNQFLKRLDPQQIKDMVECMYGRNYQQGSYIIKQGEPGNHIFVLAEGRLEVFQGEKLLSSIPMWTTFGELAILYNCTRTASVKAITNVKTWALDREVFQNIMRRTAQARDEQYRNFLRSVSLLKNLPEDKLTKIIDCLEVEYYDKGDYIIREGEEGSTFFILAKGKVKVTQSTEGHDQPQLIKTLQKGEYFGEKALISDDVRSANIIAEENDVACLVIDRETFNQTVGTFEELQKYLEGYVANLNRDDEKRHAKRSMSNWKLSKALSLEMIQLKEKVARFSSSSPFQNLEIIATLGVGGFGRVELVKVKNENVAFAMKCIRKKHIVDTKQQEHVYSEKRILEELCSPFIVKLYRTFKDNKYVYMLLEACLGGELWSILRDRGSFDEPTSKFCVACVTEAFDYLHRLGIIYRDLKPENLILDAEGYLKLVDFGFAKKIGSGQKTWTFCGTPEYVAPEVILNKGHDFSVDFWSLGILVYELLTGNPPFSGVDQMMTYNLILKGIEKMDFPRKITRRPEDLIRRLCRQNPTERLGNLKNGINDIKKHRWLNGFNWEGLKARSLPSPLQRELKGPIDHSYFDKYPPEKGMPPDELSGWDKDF
# [17] = target: T6, cGMP-dependent protein kinase 2 (Homo sapiens); conditions: at 1 µM
# [18] = target: T7, cAMP-dependent protein kinase catalytic subunit PRKX (Homo sapiens) (UniProt P51817); conditions: at 0.1 µM
# T7 sequence (whole entry): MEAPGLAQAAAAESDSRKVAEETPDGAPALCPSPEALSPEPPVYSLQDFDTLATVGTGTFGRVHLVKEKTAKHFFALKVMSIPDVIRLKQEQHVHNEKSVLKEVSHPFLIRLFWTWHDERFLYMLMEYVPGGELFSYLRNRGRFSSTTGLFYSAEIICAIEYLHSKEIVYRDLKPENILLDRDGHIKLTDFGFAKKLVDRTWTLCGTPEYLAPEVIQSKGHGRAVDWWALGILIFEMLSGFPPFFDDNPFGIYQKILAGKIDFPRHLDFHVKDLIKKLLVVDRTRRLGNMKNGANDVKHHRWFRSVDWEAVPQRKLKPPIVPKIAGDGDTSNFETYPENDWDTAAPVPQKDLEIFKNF
# [19] = target: T7, cAMP-dependent protein kinase catalytic subunit PRKX (Homo sapiens); conditions: at 1 µM
# [20] = target: Rho-associated protein kinase 1 (Homo sapiens) (UniProt Q13464); conditions: at 0.1 µM;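 also: values are mean percent inhibition of ROCK1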
# Sequence of Rho-associated protein kinase 1 (Homo sapiens) (Q13464 2-1354 limits assumed): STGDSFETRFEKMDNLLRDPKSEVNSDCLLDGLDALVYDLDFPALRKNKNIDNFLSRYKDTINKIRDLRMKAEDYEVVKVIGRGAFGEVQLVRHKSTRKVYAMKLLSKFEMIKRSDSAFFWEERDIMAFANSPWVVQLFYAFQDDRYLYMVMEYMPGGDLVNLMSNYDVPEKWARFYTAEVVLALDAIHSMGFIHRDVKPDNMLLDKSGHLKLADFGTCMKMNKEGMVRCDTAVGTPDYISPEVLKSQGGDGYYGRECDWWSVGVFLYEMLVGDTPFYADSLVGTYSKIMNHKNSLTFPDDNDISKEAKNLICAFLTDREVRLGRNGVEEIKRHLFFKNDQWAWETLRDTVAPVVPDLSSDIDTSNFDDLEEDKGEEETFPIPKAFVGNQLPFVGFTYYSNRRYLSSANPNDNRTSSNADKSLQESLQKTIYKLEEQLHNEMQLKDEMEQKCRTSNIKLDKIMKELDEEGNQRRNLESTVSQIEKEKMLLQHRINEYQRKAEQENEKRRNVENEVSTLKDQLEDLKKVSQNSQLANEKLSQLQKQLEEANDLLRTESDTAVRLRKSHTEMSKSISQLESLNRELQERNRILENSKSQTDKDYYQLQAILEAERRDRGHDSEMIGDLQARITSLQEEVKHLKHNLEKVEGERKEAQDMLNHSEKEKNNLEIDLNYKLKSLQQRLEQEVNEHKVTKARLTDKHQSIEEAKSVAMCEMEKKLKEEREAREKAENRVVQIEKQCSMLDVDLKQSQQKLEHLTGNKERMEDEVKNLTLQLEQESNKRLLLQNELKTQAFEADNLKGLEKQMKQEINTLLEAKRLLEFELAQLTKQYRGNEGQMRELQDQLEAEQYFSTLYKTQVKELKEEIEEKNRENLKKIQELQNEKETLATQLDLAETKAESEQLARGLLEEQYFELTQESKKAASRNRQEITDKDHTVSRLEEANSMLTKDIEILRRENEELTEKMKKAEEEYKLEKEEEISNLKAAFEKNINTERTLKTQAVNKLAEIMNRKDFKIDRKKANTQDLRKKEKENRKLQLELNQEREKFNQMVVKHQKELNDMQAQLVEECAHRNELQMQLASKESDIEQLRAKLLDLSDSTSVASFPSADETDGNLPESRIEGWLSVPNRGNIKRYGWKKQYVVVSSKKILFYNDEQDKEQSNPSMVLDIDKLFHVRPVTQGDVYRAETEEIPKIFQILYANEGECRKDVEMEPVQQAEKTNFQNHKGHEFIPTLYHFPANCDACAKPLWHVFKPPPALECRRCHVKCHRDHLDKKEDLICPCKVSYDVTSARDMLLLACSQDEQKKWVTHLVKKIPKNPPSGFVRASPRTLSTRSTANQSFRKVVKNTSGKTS
# Sequence of Protein kinase C beta type (Homo sapiens) (P05771 2-671 limits assumed): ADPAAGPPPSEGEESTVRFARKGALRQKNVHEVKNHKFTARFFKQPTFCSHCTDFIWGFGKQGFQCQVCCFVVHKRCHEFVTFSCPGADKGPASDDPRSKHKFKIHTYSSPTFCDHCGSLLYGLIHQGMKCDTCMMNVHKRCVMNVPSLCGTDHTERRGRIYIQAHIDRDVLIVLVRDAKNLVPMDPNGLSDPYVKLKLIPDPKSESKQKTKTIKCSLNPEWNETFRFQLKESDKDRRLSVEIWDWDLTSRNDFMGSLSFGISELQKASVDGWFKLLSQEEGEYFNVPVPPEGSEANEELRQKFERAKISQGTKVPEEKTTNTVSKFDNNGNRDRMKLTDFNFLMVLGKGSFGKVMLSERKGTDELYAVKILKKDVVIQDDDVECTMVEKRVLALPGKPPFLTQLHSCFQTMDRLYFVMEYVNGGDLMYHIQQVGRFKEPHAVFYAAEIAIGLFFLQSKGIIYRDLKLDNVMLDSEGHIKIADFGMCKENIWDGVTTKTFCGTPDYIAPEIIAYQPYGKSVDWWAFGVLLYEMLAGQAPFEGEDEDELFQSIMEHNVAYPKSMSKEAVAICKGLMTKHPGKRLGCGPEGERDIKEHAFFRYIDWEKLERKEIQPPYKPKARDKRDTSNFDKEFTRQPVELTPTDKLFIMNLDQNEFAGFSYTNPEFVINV
# Sequence of Protein kinase C theta type (Homo sapiens) (Q04759 whole entry, looked up): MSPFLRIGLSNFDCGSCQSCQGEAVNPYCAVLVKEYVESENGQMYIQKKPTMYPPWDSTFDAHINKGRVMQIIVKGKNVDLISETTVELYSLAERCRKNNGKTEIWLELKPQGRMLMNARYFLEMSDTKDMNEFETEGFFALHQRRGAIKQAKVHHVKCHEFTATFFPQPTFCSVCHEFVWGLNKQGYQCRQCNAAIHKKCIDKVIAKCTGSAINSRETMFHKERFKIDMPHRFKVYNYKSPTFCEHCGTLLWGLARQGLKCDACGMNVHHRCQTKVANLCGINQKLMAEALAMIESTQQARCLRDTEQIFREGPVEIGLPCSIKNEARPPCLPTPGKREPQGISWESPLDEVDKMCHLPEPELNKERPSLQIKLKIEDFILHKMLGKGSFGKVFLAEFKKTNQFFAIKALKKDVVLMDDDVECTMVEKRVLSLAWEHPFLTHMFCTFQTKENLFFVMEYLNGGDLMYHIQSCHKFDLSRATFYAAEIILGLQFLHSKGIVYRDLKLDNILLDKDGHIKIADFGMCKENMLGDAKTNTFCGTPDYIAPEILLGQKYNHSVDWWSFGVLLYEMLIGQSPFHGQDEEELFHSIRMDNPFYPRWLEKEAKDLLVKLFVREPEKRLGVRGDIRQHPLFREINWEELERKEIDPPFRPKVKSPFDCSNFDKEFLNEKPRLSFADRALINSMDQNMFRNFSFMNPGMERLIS
Structure (SMILES),inhibition [1] [%],inhibition [2] [%],inhibition [3] [%],inhibition [4] [%],inhibition [5] [%],inhibition [6] [%],inhibition [7] [%],inhibition [8] [%],inhibition [9] [%],inhibition [10] [%],inhibition [11] [%],inhibition [12] [%],inhibition [13] [%],inhibition [14] [%],inhibition [15] [%],inhibition [16] [%],inhibition [17] [%],inhibition [18] [%],inhibition [19] [%],inhibition [20] [%]
COc1ccccc1-c1cc(/C=C2\C(=O)Nc3ncc(Br)cc32)cc(Br)c1O,2.98,0.64,2.57,1.61,1.73,2.24,0.81,3.57,6.42,4.74,6.48,5.02,6.21,2.01,5.3,1.73,5.97,0.16,0.16,0.21
NS(=O)(=O)c1cccc(N/C=C2\C(=O)Nc3ccccc32)c1,3.27,1.82,2.43,2.17,1.6,1.9,3.11,3.72,11,3.88,11,5,9.04,3.34,4.68,1.91,7.34,1.79,2.25,1.58
CNC(=O)c1sc(-n2cnc3cc(OC)c(OC)cc32)cc1OCc1ccccc1C(F)(F)F,-2.1,1.37,0.74,2.36,0.67,1.04,1.38,3.83,4.48,4,4.27,4.09,4.54,2.58,2.12,1.27,1.38,2.66,1.17,0.61
